Some of the results follow. Records with an inconclusive call do not appear. Active and inactive are the calls of the source. Calls come from the whole dose curve; as a rule, active = well fitted curve in the direction sought with a large enough effect; inconclusive = small, poorly fitted or top-dose-only effect, or effect the other way, or another doubt; inactive = no such curve, though single readings can be large or run the other way. Residues, ends and D or L forms follow the SMILES beside them. *: point of attachment. OPac = O=C(CO*)c1ccccc1; Bz = O=C(c1ccccc1)*
These molecules were tested against Thyrotropin-releasing hormone receptor (Homo sapiens) (UniProt P34981) (assay: qHTS for Small Molecule Agonists and Allosteric Enhancers of Human TRH Receptor: Confirmation Screen for Enhancers). Details: TRH receptor cell assay, enhancer confirmation qHTS; series mostly up to 46.1 µM; activity change, negative = inhibition: at the top concentration.
Sequence of Thyrotropin-releasing hormone receptor (Homo sapiens) (P34981 whole entry, looked up): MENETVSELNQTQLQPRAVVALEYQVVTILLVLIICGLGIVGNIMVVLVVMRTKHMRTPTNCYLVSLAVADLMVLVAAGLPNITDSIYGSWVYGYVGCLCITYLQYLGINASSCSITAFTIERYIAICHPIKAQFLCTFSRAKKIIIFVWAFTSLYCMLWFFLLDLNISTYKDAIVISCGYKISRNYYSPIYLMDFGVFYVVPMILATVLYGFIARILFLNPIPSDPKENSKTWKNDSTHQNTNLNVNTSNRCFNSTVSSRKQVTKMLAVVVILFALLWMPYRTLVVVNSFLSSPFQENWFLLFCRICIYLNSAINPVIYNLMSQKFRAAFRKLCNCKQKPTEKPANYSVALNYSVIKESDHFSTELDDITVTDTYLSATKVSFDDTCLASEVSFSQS
Description: NIH Chemical Genomics Center [NCGC]
NIH Molecular Libraries Probe Centers Network [MLPCN]
Assay Submitter (PI): Marvin Gershengorn
This project aims to identify small drug-like molecules that activate (agonists) the thyrotropin releasing hormone (TRH) receptor (TRHR) or enhance its TRH-stimulated activity (allosteric enhancers). TRHR, a drug-accessible cell surface receptor expressed in specific brain regions, and its ligand TRH have been implicated in several central nervous system disorders, including depression and anxiety. Small molecule TRHR agonists or allosteric enhancers that are metabolically stable and able to cross the blood-brain barrier might serve as probes to elucidate the roles of brain TRH receptors in animal models, and might be valuable as lead compounds for the development of drugs to treat patients with central nervous system disorders.
Upon TRHR-Gq activation in TRHR cells, intracellular calcium is released from stores in the endoplasmic reticulum. […] This primary screen measures compound-induced enhancement of an EC20 stimulation of the receptor by its native ligand.
For the HTS assay freshly prepared cells are plated at a density of 2000/well in 3 ul of complete DMEM medium containing 10% serum in 1536-well plates and cultured over night at 37 C in a humidified incubator with 5% CO2. The next day, 2 ul of a no wash calcium dye (ABD Bioquest) was added to the cells and plates were incubated at room temperature for 1 hour. For the assay, assay plates were loaded into the FDSS kinetic plate reader. A 10 cycle (1 second/cycle) baseline measurement is taken and then the FDSS online 1536 pintool delivers 23 nl of compound library (as well as TRH controls) to the plate. The plate is measured for kinetically at 1 cycle/sec for 180 seconds and is considered to be the agonist portion of the assay (eg, compounds which activate a positive calcium response during this portion are flagged as potential agonists). Following the 180 second read, 1 ul of either an EC20 (positive modulation assay) is delivered by an onboard pipette head. Measurements are taken kinetically for an additional 180 seconds.
TRHR FDSS Screening Protocol
1. Reagent, 3 uL 2000 cells/well 1536 TC treated Black plate in media containing 10% FCS
2. Time, 18 hours, 33.5C 5% CO2 (cells grown at 37C)
3. Reagent, 2 uL ABD fluo-8 Ca dye
4. Time, 30 min-1.5hrs hours, Room temp (6 plates/batch)
5. Detector, EX 480/EM 530C, FDSS 10 cycles baseline (1sec/cycle)
6. Compound, 23 nL of stock solution from library
7. Detector, EX 480/EM 530C, FDSS 230 cycles (1sec/cycle) Agonist mode
8. Compound, 1 ul EC20 of TRH made up in HEPES HBSS, 10 nM final
9. Detector, EX 480/EM 530C, FDSS 100 cycles (1sec/cycle) Potentiator mode
Note: 0% is about no effect.

Activity change, negative = inhibition, inactive:
Cc1c(/C=N\NC(=O)c2cc3ccccc3o2)c2ccccc2n1C 2.39%
O=c1[nH]c2cccnc2n(CCNc2ncc(C(F)(F)F)cc2Cl)c1=O 0.268%
Cc1ccc(-c2cn(S(=O)(=O)c3cccc([N+](=O)[O-])c3)nc2N)cc1 5.91%
Cc1ccc(S(=O)(=O)N2CCN(CC(=O)N/N=C/c3ccc(Br)s3)CC2)cc1 -4.75%
Cc1nn(Cc2ccccc2)c(C)c1C(=O)N1CCN(CC(=O)Nc2ccccc2Cl)CC1 -4%
C/C(=N/OC(=O)c1ccc(Br)cc1)c1ccc(C)cc1 -0.906%
CCOc1ncccc1C(=O)OCC(=O)N1c2ccccc2CC1C (stereo not given) -1.35%
Cc1csc(CN(C)C(=O)CC2C(=O)NCCN2CC(C)(C)C)n1 (stereo not given) -1.78%
CN(C(=O)CSc1nnc(Nc2ccccc2)s1)C1CCS(=O)(=O)C1 (stereo not given) -2.15%
Cn1cccc1C1(C(F)(F)F)NCCNC1=O (stereo not given) -9.47%
COc1ccc(Cl)cc1NC(=O)CN(C)Cc1ccc(OC)c(OC)c1 3.53%
Cc1cc(C(=O)CCl)c(C)n1CC1COc2ccccc2O1 (stereo not given) -7.04%
CCOC(=O)C1=C(O)/C(=C/c2cc(C)n(-c3ccccc3)c2C)N=C1C -3.74%
C/C(=C\c1ccco1)CN1CCC(N2CCC(C(=O)N3CCOCC3)CC2)CC1 -0.0999%
Cc1ccc(Cl)c(OCC(=O)N2CCc3ccccc3C2)c1 -14.7%
Cc1cccn2c(=O)c3cc(C(=O)NC4CCCCC4)sc3nc12 0.429%
CC(=O)N1CCN(CC(=O)Nc2ccc(C)c(F)c2)CC1 1.27%
CC1(C)Cc2c(cnn2-c2cccc(F)c2)C(NC(=O)c2cc[n+]([O-])cc2)C1 (stereo not given) -3.62%
Cc1cc(C)c2nc3nc(C)cc(C)c3c(N)c2c1 -10.9%
O=C(CNC(=O)c1ccccc1)NCC(=O)OCC(=O)c1ccccc1 (Bz-Gly-Gly-OPac) -2.83%
N#Cc1ccc(Oc2cc(C(F)(F)F)nc(-c3ccccn3)n2)cc1 -2.68%
COC(=O)C1=C(C)NC2=C(C(=O)c3ccccc32)C1c1ccc(-c2ccc(C(=O)O)cc2)o1 (stereo not given) 12%
CSc1nnnn1-c1c(C)cc(C)cc1C 2.92%
O=c1o[nH]c(-c2ccccc2)c1N=Nc1c(F)cccc1Cl -7.87%
CCOc1cc(CN2CCCC(CO)(Cc3ccc(F)cc3F)C2)ccc1OC (stereo not given) 5.12%
CC(=O)c1cc(NC(=O)c2ccccc2)c(=O)oc1/C=C/N(C)C 0.662%
COC(=O)c1cc(N2CCNCC2)nc2ccccc12 -2.19%
Cc1cc(S(=O)(=O)c2cc3ccc(O)c(C)c3oc2=O)ccc1F -3.01%
O=C(Nc1ccccc1)c1cccnc1Nc1ccccc1 -4.95%
NC(N)=Nc1nc(-c2ccccc2)c2cc(Cl)ccc2n1 -3.05%
O=C(CN1C(=O)c2cccc3cccc1c23)Nc1ccccc1 -1.92%
CCc1nnc(NC(=O)[C@@H](NC(=O)c2cccc(C)c2)C(C)C)s1 -7%
NS(=O)(=O)c1cccc(NC(=O)CSc2nc3ccccc3n2-c2ccccc2)c1 -3.66%
COc1cc(C2C3=C(CCCC3=O)OC3=C2C(=O)CCC3)ccc1OCC(=O)Nc1ccccc1 -3.25%
O=C1C(=O)N(CCCO)C(c2ccccc2)/C1=C(\O)c1ccc(Br)cc1 (stereo not given) -0.976%
CC(=O)n1c(C=Nc2ccccc2)c(O)c2ccccc21 -1.01%
CCc1ccccc1NC(=O)/C(=C/c1ccccc1)c1ccccc1 0.209%
c1cnc(N2CCN(c3ccc4ccccc4n3)CC2)nc1 -7.49%
O=C1NC(=O)C2C1C(c1ccc([N+](=O)[O-])cc1)=NN2Cc1ccccc1 (stereo not given) -0.0147%
COc1cc(/C=C(\C#N)c2nc3ccccc3[nH]2)ccc1O -0.256%

— PubChem BioAssay AID493076 (National Center for Advancing Translational Sciences (NCATS), 2011)
